Reference: PubChem BioAssay (Tox21)
Where “and” joins values, the source holds several entries; their conditions need not be identical. Identical values can stand only once. Results filed as inconclusive are left out. Calls of active or inactive are those of the source. Unless noted, calls follow the shape of the dose curve; as a rule, active = well fitted curve in the direction sought with a large enough effect in the repeat runs; inconclusive = weak or mixed curves; inactive = no such curve, though single readings can be large; an effect the other way counts as inactive or inconclusive.

What was measured:
[1] = qHTS assay for small molecules that induce genotoxicity in human embryonic kidney cells expressing luciferase-tagged ATAD5 (AID 651632); also: nearly all actives have a fitted effect of over 15% in size
Method in brief: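 Test compounds were delivered by pin tool onto HEK293T reporter cells (2,000/well) expressing ATAD5 fused to luciferase. After 16 hr at 37C, 5% CO2, Amplite was added for 30 min at room temperature and luminescence was measured.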

[2] = qHTS assay to test for compound auto fluorescence at 590 nm (red) in HepG2 cells (AID 720674)
Method in brief: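 1 hr compound incubation on HepG2 cells, 37 C, 5% CO2; plate read ex 540 nm / em 590 nm; intensities reported as Rose Bengal sodium equivalents.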

[3] = qHTS assay to test for compound auto fluorescence at 535 nm (green) in HepG2 cells (AID 720675)
[4] = qHTS assay to test for compound auto fluorescence at 460 nm (blue) in HEK293 cells (AID 720678)
Method in brief: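 Blue read-out at excitation 405 nm and emission 460 nm follows overnight compound exposure of HEK293 cells at 37C in 5% CO2. Activity is given as auto fluorescence equivalency to triamterene.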

[5] = qHTS assay to test for compound auto fluorescence at 590 nm (red) in HEK293 cells (AID 720679)
Method in brief: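 Red channel, Ex/Em 540/590nm; signal expressed as equivalency to Rose Bengal sodium. HEK293, 2,000 cells/well, 10% dialyzed FBS; 23 nL compound pinned after 4-5 hr attachment; overnight 37C/5% CO2 before reading.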

[6] = qHTS assay to test for compound auto fluorescence at 535 nm (green) in HEK293 cells (AID 720680)
[7] = qHTS assay to test for compound auto fluorescence at 460 nm (blue) in HEK293 cell free culture (AID 720681)
Method in brief: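 Blue fluorescence (Ex 405/Em 460 nm, triamterene-equivalent) was read immediately after pin transfer of compound or DMSO into medium (DMEM, 10% FBS) without cells.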

[8] = qHTS assay to test for compound auto fluorescence at 535 nm (green) in HEK293 cell free culture (AID 720682)
Method in brief: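 Intrinsic compound fluorescence is measured in culture medium containing 10% FBS, with excitation at 485 nm and detection at 535 nm, referenced to fluorescein.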

[9] = qHTS assay to test for compound auto fluorescence at 535 nm (green) in HepG2 cell free culture (AID 720686)
[10] = qHTS assay to test for compound auto fluorescence at 460 nm (blue) in HepG2 cells (AID 720687)
Method in brief: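 Blue-channel autofluorescence (Ex/Em 405/460 nm, triamterene-equivalent) was measured after 1 hr compound exposure at 37 C, 5% CO2. Cells were HepG2, plated overnight at 37 C in MEM plus 10% FBS.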

[11] = qHTS assay for identifying genotoxic compounds that show differential cytotoxicity against isogenic chicken DT40 cell lines with known DNA damage response pathways - Rad54/Ku70 mutant cell line (AID 743015); also: nearly all actives have a fitted effect of over 60% in size; also: potency is read from the fitted curve at half-maximal effect
[12] = qHTS assay to identify small molecule antagonists of the estrogen related receptor signaling pathway with the pleiotropic PPARgamma coactivator (PGC) from Tox21 10K library (AID 1224841; call rule not given here; also: actives are mostly falling curves and most rising ones were filed inactive; nearly all actives have a fitted effect of over 50% in size; also: potency is read from the fitted curve at half-maximal effect)
Method in brief: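 In the PGC/ERR line, DMSO solutions of test chemicals are pin-delivered to 2,000 cells/well six hours after dispensing. Following eighteen hours' incubation, One-Glo reagent is added and luminescence recorded.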

[13] = qHTS assay to identify small molecule agonists of H2AX - cell viability counter screen (AID 1224847; calls by dose curve; also: nearly all actives have a fitted effect of over 30% in size; also: potency is read from the fitted curve at half-maximal effect)
Method in brief: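 Viability of CHO-K1 (wild type) cells after 3 hr compound exposure was measured by CellTiter-Glo luminescence.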

[14] = qHTS assay to identify small molecule antagonists of the estrogen related receptor (ERR) signaling pathway from Tox21 library (AID 1224848); also: potency is read from the fitted curve at half-maximal effect; nearly all actives have a fitted effect of over 50% in size
Method in brief: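 Luciferase luminescence (ONE-Glo, 30 min room temperature) was the read-out. Cells of the NTP-supplied ERR line, 2,000 per well, were given 6 h at 37 C before compound addition in DMSO and 18 h exposure at 37 C.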

[15] = qHTS RealTime-Glo MT Cell Viability Assay in HEK293 cells - 8 hour (AID 1224887); also: nearly all actives have a fitted effect of over 50% in size; also: potency is read from the fitted curve at half-maximal effect
Method in brief: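 Measured as luminescence from the same continuously cultured HEK293 wells at successive time points (0, 8, 16, 24, 32, 40 h) after compound addition. Reagent present from seeding; dosing at 5 h; incubation 37 C.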

[16] = target: Estrogen receptor beta (Homo sapiens) (UniProt Q92731); assay: qHTS assay to identify small molecule agonists of the estrogen receptor beta (ER-beta) signaling pathway (AID 1259377; active = well fitted activation curve with a large enough effect in the signal ratio in the repeat runs, not every such curve was filed as active; the % refers to the signal ratio)
Method in brief: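 Measured by fluorescence intensity from a B/G FRET beta-lactamase substrate (2 h, room temperature) in ER-beta-UAS-bla HEK293T cells treated with DMSO-dissolved compounds for 16 hr at 37C and 5% CO2.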

[17] = qHTS assay to test for compound auto fluorescence at 590 nm (red) in HepG2 cell free culture (AID 720684)
Method in brief: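 Cell-free; medium MEM + 10% FBS; compound or DMSO added by pintool; read Ex 540/Em 590 nm; Rose Bengal sodium as red reference fluorophore.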

[18] = target: Thyrotropin receptor (Homo sapiens) (UniProt P16473); assay: qHTS assay to identify small molecule agonists of the thyroid stimulating hormone receptor (TSHR) signaling pathway (AID 1224843; calls by dose curve; also: nearly all actives have a fitted effect of over 45% in size; also: potency is read from the fitted curve at half-maximal effect)
Method in brief: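 Agonist activity read as cAMP rise via d2/cryptate HTRF competition, 1 h room-temperature detection, in HEK293 cells expressing TSHR. Fifteen-point titrations, each run in triplicate, with a 30 min room-temperature incubation beforehand.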

[19] = target: Estrogen receptor (Homo sapiens) (UniProt P03372); assay: qHTS assay to identify small molecule antagonists of the estrogen receptor alpha (ER-alpha) signaling pathway using the BG1 cell line in the presence of 0.1 nM 17-beta-estradiol (AID 1259244); also: nearly all actives have a fitted effect of over 50% in size; also: potency is read from the fitted curve at half-maximal effect
Method in brief: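 Seeding of stripped-serum-adapted VM7Luc4E2 cells, 24 h attachment, compound transfer, then 0.1 nM final 17beta-estradiol; after 22 h incubation, ONE-Glo reagent and luminescence reading.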

[20] = target: Thyrotropin-releasing hormone receptor (Homo sapiens) (UniProt P34981); assay: qHTS assay to identify small molecule antagonists of the thyrotropin-releasing hormone receptor (TRHR) signaling pathway (AID 1346877; active = well fitted inhibition curve with a large enough effect in the repeat runs, not every such curve was filed as active; also: series mostly up to about 51 µM)
Method in brief: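 Human TRHR in HEK293 cells; inhibition of the intracellular calcium rise triggered by 1 nM TRH was followed by fluorescence over 3 min. Compounds were run at 15 concentrations, three replicates each.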

Measured: Potency

Chain of Estrogen receptor beta (Homo sapiens) (Q92731 whole entry, looked up): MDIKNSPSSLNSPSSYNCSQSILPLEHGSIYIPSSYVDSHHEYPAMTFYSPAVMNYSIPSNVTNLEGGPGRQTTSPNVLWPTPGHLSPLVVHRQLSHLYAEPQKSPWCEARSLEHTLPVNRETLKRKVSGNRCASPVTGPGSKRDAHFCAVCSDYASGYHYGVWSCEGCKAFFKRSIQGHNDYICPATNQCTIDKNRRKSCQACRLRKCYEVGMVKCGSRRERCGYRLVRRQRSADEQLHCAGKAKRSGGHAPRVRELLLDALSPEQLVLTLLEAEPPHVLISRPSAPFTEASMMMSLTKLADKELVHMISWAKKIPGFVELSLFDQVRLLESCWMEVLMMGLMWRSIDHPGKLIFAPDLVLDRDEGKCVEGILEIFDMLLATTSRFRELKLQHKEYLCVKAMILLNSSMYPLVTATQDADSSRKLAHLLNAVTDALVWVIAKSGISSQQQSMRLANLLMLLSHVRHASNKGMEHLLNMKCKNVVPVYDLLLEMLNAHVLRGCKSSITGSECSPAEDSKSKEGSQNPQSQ
Chain of Thyrotropin-releasing hormone receptor (Homo sapiens) (P34981 whole entry, looked up): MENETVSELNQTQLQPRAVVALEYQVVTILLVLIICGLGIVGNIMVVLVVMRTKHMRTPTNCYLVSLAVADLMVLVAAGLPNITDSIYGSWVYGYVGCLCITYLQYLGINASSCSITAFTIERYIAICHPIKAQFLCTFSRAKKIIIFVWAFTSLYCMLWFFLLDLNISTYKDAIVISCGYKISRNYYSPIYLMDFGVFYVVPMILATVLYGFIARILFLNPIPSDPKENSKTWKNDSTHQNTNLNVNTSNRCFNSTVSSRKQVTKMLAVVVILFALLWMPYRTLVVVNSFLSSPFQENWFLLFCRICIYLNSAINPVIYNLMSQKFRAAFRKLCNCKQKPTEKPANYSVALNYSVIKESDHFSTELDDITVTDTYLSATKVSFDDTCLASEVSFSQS
Chain of Thyrotropin receptor (Homo sapiens) (P16473 whole entry, looked up): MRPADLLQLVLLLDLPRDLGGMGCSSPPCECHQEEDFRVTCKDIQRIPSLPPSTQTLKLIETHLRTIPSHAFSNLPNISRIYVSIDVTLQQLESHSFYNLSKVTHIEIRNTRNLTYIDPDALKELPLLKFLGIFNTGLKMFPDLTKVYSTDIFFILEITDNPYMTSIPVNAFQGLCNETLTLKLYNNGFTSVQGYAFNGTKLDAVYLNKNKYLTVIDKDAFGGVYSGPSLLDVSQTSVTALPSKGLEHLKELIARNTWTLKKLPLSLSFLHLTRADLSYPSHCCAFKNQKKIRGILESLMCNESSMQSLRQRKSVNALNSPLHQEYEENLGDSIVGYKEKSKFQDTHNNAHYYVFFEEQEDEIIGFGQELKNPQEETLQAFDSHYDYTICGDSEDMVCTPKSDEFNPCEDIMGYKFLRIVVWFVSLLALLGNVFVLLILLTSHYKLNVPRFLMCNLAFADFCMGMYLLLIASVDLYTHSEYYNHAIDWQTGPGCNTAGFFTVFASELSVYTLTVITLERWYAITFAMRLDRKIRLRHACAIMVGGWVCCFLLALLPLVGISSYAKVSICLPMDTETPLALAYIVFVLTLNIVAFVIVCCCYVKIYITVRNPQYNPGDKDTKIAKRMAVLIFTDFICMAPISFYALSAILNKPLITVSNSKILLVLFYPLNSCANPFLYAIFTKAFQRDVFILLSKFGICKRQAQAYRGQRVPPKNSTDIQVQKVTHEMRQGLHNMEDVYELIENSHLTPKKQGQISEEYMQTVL
Chain of Estrogen receptor (Homo sapiens) (P03372 whole entry, looked up): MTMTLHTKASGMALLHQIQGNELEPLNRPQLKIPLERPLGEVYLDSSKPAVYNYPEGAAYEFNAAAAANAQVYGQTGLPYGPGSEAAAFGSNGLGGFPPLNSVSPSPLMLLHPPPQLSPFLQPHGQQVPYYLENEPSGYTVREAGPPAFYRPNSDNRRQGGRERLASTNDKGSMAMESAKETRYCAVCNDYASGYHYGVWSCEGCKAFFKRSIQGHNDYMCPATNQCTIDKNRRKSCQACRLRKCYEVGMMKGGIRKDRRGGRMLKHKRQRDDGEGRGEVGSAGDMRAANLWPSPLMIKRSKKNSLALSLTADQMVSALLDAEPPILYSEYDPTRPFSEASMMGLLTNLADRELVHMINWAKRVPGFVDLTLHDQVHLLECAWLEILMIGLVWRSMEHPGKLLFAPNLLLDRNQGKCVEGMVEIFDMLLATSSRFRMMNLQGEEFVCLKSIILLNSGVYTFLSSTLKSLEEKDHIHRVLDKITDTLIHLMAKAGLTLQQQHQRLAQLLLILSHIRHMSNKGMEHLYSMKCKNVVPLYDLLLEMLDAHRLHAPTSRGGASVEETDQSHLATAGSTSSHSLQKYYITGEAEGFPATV

Cc1ccc(N(SC(F)(Cl)Cl)S(=O)(=O)N(C)C)cc1
active: [11] 0.137 µM | [12] 24.3 µM | [13] 89.8 µM | [14] 24.3 µM | [15] 12.3 µM
not listed: [17] | [18] | [19] | [20]
inactive: all other assays above

CC1COC(Cn2cncn2)(c2ccc(Oc3ccc(Cl)cc3)cc2Cl)O1 (centres undefined)
active: [11] 2.43 µM | [12] 8.63 µM | [13] 101 µM | [14] 4.33 µM | [15] 21.9 µM | [19] 10.9 µM
not listed: [20]
inactive: all other assays above

COc1cc(OC)c(OC)cc1C=O
active: [12] 21.9 µM | [14] 18.7 µM | [19] 59.3 µM
not listed: [9] | [11] | [16] | [17]
inactive: all other assays above

Cc1nnc2n1-c1sc(CCc3ccc(CC(C)C)cc3)cc1C(c1ccccc1Cl)=NC2C (centres undefined)
active: [11] 13.3 µM | [12] 10.6 µM | [18] 18.8 µM | [14] 9.44 µM | [15] 21.3 µM | [19] 29.8 µM
not listed: [13]
inactive: all other assays above

OC(Cc1ccccc1Cl)(Cn1[nH]cnc1=S)C1(Cl)CC1 (centres undefined)
inactive: [18] | [20]

CCOC(=O)C(O)(c1ccc(Cl)cc1)c1ccc(Cl)cc1
active: [11] 3.9 µM and 17.2 µM | [13] 90.7 µM and 56.6 µM | [15] 22.1 µM | [19] 61.1 µM
not listed: [3] | [12] | [14] | [18]
inactive: all other assays above

CNC(=O)Oc1cc(C)c(SC)c(C)c1
inactive: [18] | [13] | [20]

CN1CSC(=S)N(C)C1
active: [11] 6.08 µM and 4.84 µM | [13] 56.4 µM | [14] 4.83 µM and 13.6 µM | [19] 13.6 µM and 17.2 µM
not listed: [12] | [16]
inactive: all other assays above

O=S(=O)(C(Cl)(Cl)Cl)C(Cl)(Cl)Cl
active: [13] 89.8 µM | [14] 54.5 µM | [15] 15.5 µM | [19] 27.3 µM

Cc1cc(C)c(C(=O)P(=O)(c2ccccc2)c2ccccc2)c(C)c1
inactive: [18] | [19]
active: [12] 54.5 µM | [14] 54.5 µM | [15] 43.6 µM

OCC(c1ccc(Cl)cc1)c1ccc(Cl)cc1
active: [11] 15.4 µM | [13] 89.8 µM | [15] 34.7 µM
not listed: [12] | [14] | [18] | [19]
inactive: all other assays above

c1ccc2c(c1)Sc1ccccc1N2CC1CN2CCC1CC2 (centres undefined)
active: [11] 8.41 µM
not listed: [13] | [14] | [15] | [16] | [18] | [19] | [20]
inactive: all other assays above

Cc1cccc(C)c1[N+](=O)[O-]
inactive: [16]

Clc1ccccc1-c1ccccc1Cl
active: [13] 64.5 µM
not listed: [12] | [14] | [15] | [16] | [17] | [18] | [19] | [20]
inactive: all other assays above

Cc1cccc([N+](=O)[O-])c1C
inactive: [16]

Brc1ccc(Br)c(Br)c1
inactive: [16]

Oc1ccc(Cl)cc1Cc1cc(Cl)ccc1O
inactive: [18]

Nc1cccc([N+](=O)[O-])c1
inactive: [16]
